Results filed as inconclusive are left out. Calls of active or inactive are those of the source. The call rests on the fitted dose curve; in most records, active means well fitted cell-killing curve with a large enough effect; inconclusive means small, poorly fitted or top-dose-only effect, or effect the other way; inactive means no such curve, though single readings can be large or run the other way.
Assay: Quantitative High-Throughput drug screen in 47 multiple myeloma cell lines against the NCATS MIPE library collection: U266_ATCC cell viability assay (AID 1919864); further: nearly all actives have a fitted effect of over 35% in size
Conditions: U266 myeloma viability, CellTiter-Glo ATP luminescence, 48 h; series mostly up to 45.8 µM
In short: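 Readout: median RLU from CellTiter-Glo after 5 min at room temperature. Preceding step was 48 h drug treatment of 500 cells/well at 37 °C, 5% CO2, with DMSO-only and media-only control wells.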
Potency means the concentration at half of the fitted maximal effect.

SMILES	Potency
O=C1C=CC[C@@H]2[C@H]3CCCN4CCC[C@@H](CN12)[C@@H]34	16.6 µM (active)
C[C@]12CC[C@@H]3[C@@H](CCC4=CC(=O)CC[C@@H]43)[C@@H]1CC[C@@H]2OC(=O)CCc1ccccc1	inactive
CC(C)N[C@@H]1CCn2c(=O)[nH]c3cccc(c32)[C@@H]1O	1.66 µM (active)
N=c1c2c(-c3ccccc3)c(-c3ccccc3)n(Cc3ccccc3)c2ncn1C1CCC(O)CC1 (stereo unspecified)	4.69 µM (active)
C[C@]12CC[C@H]3[C@@H](CCC4=CC(=O)CC[C@@]43C)[C@H]1CC[C@H]2OC(=O)CCC1CCCC1	inactive
Cc1ccccc1-n1c(Cn2ncc3c(N)ncnc32)nc2cccc(C)c2c1=O	inactive
CCOC(=O)c1cncn1[C@H](C)c1ccccc1	inactive
O=C(N[C@H]1CN2CCC1CC2)c1ccc(Cl)cc1	4.18 µM (active)
CC[C@H]1C=CC=CC[C@@H](C)[C@H](O)[C@@](C)(O)C(=O)[C@@H](C)[C@H](O)[C@@H](C)C(=O)[C@@H](C)[C@H](O)[C@@H](C)C=CC(=O)O[C@@H]2[C@@H](C)[C@H](CC1)O[C@]1(CC[C@H](C)[C@H](C[C@@H](C)O)O1)[C@H]2C	20.9 µM (active)
CCNC(=O)CC1N=C(c2ccc(Cl)cc2)c2cc(OC)ccc2-n2c(C)nnc21 (stereo unspecified)	18.7 µM (active)
N#C[C@H](O[C@@H]1O[C@H](CO[C@@H]2O[C@H](CO)[C@H](O)[C@H](O)[C@H]2O)[C@H](O)[C@H](O)[C@H]1O)c1ccccc1	23.5 µM (active)
Cc1c(C(=O)c2cccc3ccccc23)c2cccc3c2n1[C@H](CN1CCOCC1)CO3	18.7 µM (active)
CCN1C[C@]2(OC(=O)c3ccccc3NC(C)=O)CC[C@H](OC)[C@@]34[C@H]5CC6[C@@H](OC)C[C@](O)(C(C[C@@H]23)[C@@H]14)[C@@]5(O)[C@@H]6OC	inactive
CC1(N2CCC(n3c([C@@H]4CCCNC4)nc4ccccc43)CC2)CCCCCCC1	5.26 µM (active)
O=[N+]([O-])c1ncc[nH]1	inactive
CN[C@@H]1Cc2cccc3[nH]c(=O)n(c23)C1	inactive
CC(C)(C)c1cc(C=C(C#N)C#N)cc(Br)c1O	26.4 µM (active)
CCCN1CCO[C@@H]2c3cc(O)ccc3OC[C@@H]21	inactive
CCOP(=O)(OCC)C(C)NC(=O)N(CCCl)N=O (stereo unspecified)	inactive
C[C@]12Cc3cn[nH]c3C[C@@H]1CC[C@@H]1[C@H]2CC[C@@]2(C)[C@H]1CC[C@]2(C)O	inactive
CC(N[C@H]1C[C@H]1c1ccccc1)c1ccc2c(c1)OCCO2 (stereo partly specified)	14.8 µM (active)
COC[C@H]1OC(=O)c2coc3c2[C@@]1(C)C1=C(C3=O)[C@@H]2CC[C@H](O)[C@@]2(C)C[C@@H]1OC(C)=O	16.6 µM (active)
C=C1C[C@H]2[C@H]3CCC(=O)[C@@]3(C)CC[C@@H]2[C@@]2(C)C=CC(=O)C=C12	20.9 µM (active)
O=C(NCC1CCOCC1)c1cnc(Nc2ccc(Cl)cc2Cl)nc1C(F)(F)F	8.33 µM (active)
C[C@](O)(COc1ccc(C#N)cc1)C(=O)Nc1ccc(C#N)c(C(F)(F)F)c1	inactive
O=C(Nc1ccncc1)C(=O)c1cn(Cc2ccc(Cl)cc2)c2ccccc12	inactive

From PubChem BioAssay (NCATS)
